Inconclusive results are not listed. Calls of active or inactive are those of the source. Unless noted, calls follow the shape of the dose curve; as a rule, active = well fitted curve in the direction sought with a large enough effect in the repeat runs; inconclusive = weak or mixed curves; inactive = no such curve, though single readings can be large; an effect the other way counts as inactive or inconclusive. Residues, ends and D or L forms follow the SMILES beside them.
Key:
[1] = qHTS assay to identify small molecule agonists of the peroxisome proliferator-activated receptor delta (PPARd) signaling pathway - cell viability counter screen (AID 743211); also: nearly all actives have a fitted effect of over 55% in size
Summary of the method: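 Tox21 library compounds, delivered in DMSO, were incubated 17 h with PPARd-bla HEK293H cells; cytotoxicity was taken from CellTiter-Glo luminescence read 30 min after reagent addition.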

[2] = target: Peroxisome proliferator-activated receptor delta (Homo sapiens) (UniProt Q03181); test: qHTS assay to identify small molecule agonists of the peroxisome proliferator-activated receptor delta (PPARd) signaling pathway (AID 743212; calls by dose curve)
Summary of the method: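 Cells expressing a UAS-driven beta-lactamase reporter (PPARd-bla HEK293H) were given test compounds after a 5 h settle and kept at 37 C. Reporter activity was then measured as FRET fluorescence using LiveBLAzer B/G substrate.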

[3] = qHTS assay to identify small molecule antagonists of the peroxisome proliferator-activated receptor delta (PPARd) signaling pathway - cell viability counter screen (AID 743213); also: nearly all actives have a fitted effect of over 50% in size
Summary of the method: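 Luminescence from CellTiter-Glo, added after the bla read and incubated 30 min at room temperature, gives viability of HEK293H PPARd-bla cells exposed to compounds for 17 h at 37 C with 300 nM L165041.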

[4] = target: Peroxisome proliferator-activated receptor delta (Homo sapiens) (UniProt Q03181); test: qHTS assay to identify small molecule antagonists of the peroxisome proliferator-activated receptor delta (PPARd) signaling pathway (AID 743215; active = well fitted inhibition curve with a large enough effect in the signal ratio in the repeat runs, not every such curve was filed as active; the % refers to the signal ratio;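 also: cells stimulated with agonist L165041 at 300 nM final during compound exposure; series mostly up to about 62 µM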)
Summary of the method: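 Agonist L165041 (300 nM final) added with compound to PPARd-bla HEK293H UAS-bla reporter cells; 17 h incubation at 37 C. Read-out: LiveBLAzer FRET substrate, 2 h at room temperature, fluorescence intensity.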

[5] = target: Bile acid receptor (Homo sapiens) (UniProt Q96RI1); test: qHTS assay to identify small molecule antagonists of the farnesoid-X-receptor (FXR) signaling pathway (AID 743217; active = well fitted inhibition curve with a large enough effect in the signal ratio in the repeat runs, not every such curve was filed as active; the % refers to the signal ratio; also: potency is read from the fitted curve at half-maximal effect)
Summary of the method: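 Antagonist mode: chenodeoxycholic acid at 50 uM final stimulates a UAS-driven beta-lactamase reporter in HEK 293T FXR-bla cells during 16 h, 37C compound exposure. Read-out is FRET substrate fluorescence after 2 h at room temperature.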

[6] = qHTS assay to identify small molecule agonists of the farnesoid-X-receptor (FXR) signaling pathway - cell viability counter screen (AID 743218); also: nearly all actives have a fitted effect of over 45% in size
Summary of the method: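 Viability counter screen in the same wells: CellTiter-Glo luminescence, 30 min room-temperature incubation, measured after the beta-lactamase read. Cells were GeneBLAzer FXR-UAS-bla HEK 293T, compound-treated 16 h at 37C.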

[7] = target: Bile acid receptor (Homo sapiens) (UniProt Q96RI1); test: qHTS assay to identify small molecule agonists of the farnesoid-X-receptor (FXR) signaling pathway (AID 743220; active = well fitted activation curve with a large enough effect in the signal ratio in the repeat runs, not every such curve was filed as active; the % refers to the signal ratio)
Summary of the method: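 FXR-UAS-bla HEK 293T cells carrying a UAS-driven beta-lactamase reporter were plated for 5 h at 37C/5% CO2, then exposed to DMSO-dissolved Tox21 10K compounds for 16 h at 37C. A LiveBLAzer B/G FRET substrate was loaded for 2 h at room temperature before fluorescence reading.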

[8] = qHTS assay to identify small molecule antagonists of the farnesoid-X-receptor (FXR) signaling pathway - cell viability counter screen (AID 743221; active = well fitted cell-killing curve with a large enough effect in the repeat runs, not every such curve was filed as active; also: nearly all actives have a fitted effect of over 50% in size)
Summary of the method: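 Cytotoxicity is taken from ATP luminescence (CellTiter-Glo, 30 min, room temperature) in FXR-bla HEK 293T cells previously incubated 16 h at 37 C with compound and chenodeoxycholic acid at 50 uM final.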

[9] = target: Vitamin D3 receptor (Homo sapiens) (UniProt P11473); test: qHTS assay to identify small molecule agonists of the vitamin D receptor (VDR) signaling pathway (AID 743222; calls by dose curve)
Summary of the method: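 Agonist mode, beta-lactamase reporter: fluorescence from LiveBLAzer B/G FRET substrate (2 h, room temperature) read after 16 h compound treatment at 37 C of VDR-bla cells, which were pre-incubated 4 h after seeding.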

[10] = target: Vitamin D3 receptor (Homo sapiens) (UniProt P11473); test: qHTS assay to identify small molecule antagonists of the vitamin D receptor (VDR) signaling pathway (AID 743223; active = well fitted inhibition curve with a large enough effect in the signal ratio in the repeat runs, not every such curve was filed as active; the % refers to the signal ratio)
Summary of the method: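 Quantitative HTS in VDR-bla reporter cells stimulated with 1alpha,25-dihydroxyvitamin D3, 3 nM final. Compound exposure 16 h, 37C, 5% CO2. Read-out: beta-lactamase FRET substrate fluorescence, 2 h RT.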

Measured: Potency

Sequence of Bile acid receptor (Homo sapiens) (Q96RI1 whole entry, looked up): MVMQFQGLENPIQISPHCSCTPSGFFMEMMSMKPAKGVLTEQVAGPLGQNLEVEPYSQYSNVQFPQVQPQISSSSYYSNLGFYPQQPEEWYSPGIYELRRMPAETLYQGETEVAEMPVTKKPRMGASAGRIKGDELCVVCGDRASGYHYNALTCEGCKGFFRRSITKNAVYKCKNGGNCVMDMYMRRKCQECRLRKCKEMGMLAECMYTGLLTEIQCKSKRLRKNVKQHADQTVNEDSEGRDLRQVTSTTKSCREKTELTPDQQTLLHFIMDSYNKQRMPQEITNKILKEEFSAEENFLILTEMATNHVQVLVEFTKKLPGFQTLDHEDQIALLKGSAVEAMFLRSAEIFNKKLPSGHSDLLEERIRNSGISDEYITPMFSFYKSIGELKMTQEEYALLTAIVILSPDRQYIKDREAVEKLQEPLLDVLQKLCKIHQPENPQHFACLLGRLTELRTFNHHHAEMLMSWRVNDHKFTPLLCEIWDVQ
Sequence of Vitamin D3 receptor (Homo sapiens) (P11473 whole entry, looked up): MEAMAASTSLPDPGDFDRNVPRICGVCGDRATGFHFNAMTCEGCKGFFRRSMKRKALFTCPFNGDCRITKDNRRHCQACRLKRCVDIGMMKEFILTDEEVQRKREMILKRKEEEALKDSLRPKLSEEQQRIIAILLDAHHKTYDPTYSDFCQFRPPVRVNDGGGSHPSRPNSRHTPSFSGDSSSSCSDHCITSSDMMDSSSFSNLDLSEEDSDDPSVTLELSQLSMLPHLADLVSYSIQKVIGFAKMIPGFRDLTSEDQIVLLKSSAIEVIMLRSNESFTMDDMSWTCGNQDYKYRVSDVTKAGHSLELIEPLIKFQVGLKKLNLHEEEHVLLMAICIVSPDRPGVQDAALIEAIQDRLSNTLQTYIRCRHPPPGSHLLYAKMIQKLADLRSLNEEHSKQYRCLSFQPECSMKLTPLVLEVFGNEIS
Sequence of Peroxisome proliferator-activated receptor delta (Homo sapiens) (Q03181 whole entry, looked up): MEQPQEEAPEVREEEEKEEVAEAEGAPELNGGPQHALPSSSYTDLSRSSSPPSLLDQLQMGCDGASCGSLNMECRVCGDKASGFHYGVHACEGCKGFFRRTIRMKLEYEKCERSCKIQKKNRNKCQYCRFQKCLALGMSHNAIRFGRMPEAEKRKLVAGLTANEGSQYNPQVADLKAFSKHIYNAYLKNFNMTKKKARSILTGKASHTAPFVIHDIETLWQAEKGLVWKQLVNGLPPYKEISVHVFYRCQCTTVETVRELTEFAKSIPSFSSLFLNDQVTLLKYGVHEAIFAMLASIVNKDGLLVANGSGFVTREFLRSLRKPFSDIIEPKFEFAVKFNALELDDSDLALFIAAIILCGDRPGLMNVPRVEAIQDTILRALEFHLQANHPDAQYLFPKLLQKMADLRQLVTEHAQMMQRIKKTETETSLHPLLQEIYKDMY

Cc1cc(=O)[nH]c(=S)[nH]1
inactive: all assays above

O=c1cc[nH]c(=S)[nH]1
not listed: [3] | [9] | [10]
inactive: all other assays above

Cc1ccc(O)cc1
inactive: all assays above

Cn1c(=O)c2[nH]cnc2n(C)c1=O
inactive: [1] | [2] | [5] | [6] | [7] | [8]

O=NO
inactive: [1] | [3] | [6] | [8] | [9] | [10]

CCCC(O)C(CC)CO (stereo not given)
inactive: [1] | [2] | [4] | [6] | [8]

OC(Cn1cncn1)(Cn1cncn1)c1ccc(F)cc1F
not listed: [3] | [5] | [7]
inactive: all other assays above

c1ccc2[nH]ccc2c1
not listed: [3] | [5] | [7]
inactive: all other assays above

COc1c2occc2cc2ccc(=O)oc12
not listed: [2] | [3] | [4]
inactive: all other assays above

Cc1cc(=O)n(-c2ccccc2)n1C
not listed: [2] | [4]
inactive: all other assays above

O=C(O)CS
not listed: [3] | [5] | [7]
inactive: all other assays above

CC(=O)OCC(COC(C)=O)OC(C)=O
not listed: [5] | [7]
inactive: all other assays above

CCCN(CCC)S(=O)(=O)c1ccc(C(=O)O)cc1
not listed: [1]
inactive: all other assays above

Nc1ccc(O)c(C(=O)O)c1
inactive: all assays above

OCCc1ccccc1
not listed: [3] | [9] | [10]
inactive: all other assays above

O=S(=O)(O)NC1CCCCC1
inactive: [1] | [6] | [8] | [9] | [10]

O=C(O)CCCCCCCC(=O)O
inactive: [1] | [3] | [6] | [8] | [9] | [10]

O=C(O)c1cc(N=Nc2ccc(S(=O)(=O)Nc3ccccn3)cc2)ccc1O
not listed: [5] | [7]
inactive: all other assays above

CC(C)(Oc1ccc(C2CC2(Cl)Cl)cc1)C(=O)O (stereo not given)
not listed: [3] | [5] | [7]
inactive: all other assays above

CC(O)CN(CCN(CC(C)O)CC(C)O)CC(C)O (stereo not given)
not listed: [1]
inactive: all other assays above

O=C(O)c1[nH]n(-c2ccc(S(=O)(=O)O)cc2)c(=O)c1N=Nc1ccc(S(=O)(=O)O)cc1
inactive: all assays above

O=C(c1ccccc1)c1ccccc1
not listed: [2] | [4]
inactive: all other assays above

Nc1ccc(S(=O)(=O)c2ccc(N)cc2)cc1
not listed: [3] | [9] | [10]
inactive: all other assays above

Cc1ccc(C)c(OCCCC(C)(C)C(=O)O)c1
not listed: [1] | [9] | [10]
inactive: all other assays above

CC(C)[C@@H]1CC[C@@H](C)C[C@H]1O
inactive: all assays above

Oc1ccc(/C=C/c2cc(O)cc(O)c2)cc1
active: [5] 24.5 µM
not listed: [4]
inactive: all other assays above

O=C1CN(/N=C/c2ccc([N+](=O)[O-])o2)C(=O)N1
inactive: [1] | [2] | [6] | [8] | [9] | [10]

CC(=O)Nc1nnc(S(N)(=O)=O)s1
inactive: [1] | [3] | [6] | [8]

C/C=C/c1ccc(OC)cc1
inactive: [1] | [2] | [6] | [8]

Cc1ccc(S(=O)(=O)NC(=O)NN2CCCCCC2)cc1
not listed: [3] | [5] | [7]
inactive: all other assays above

CCCCC(CC)COC(=O)/C=C/c1ccc(OC)cc1 (stereo not given)
not listed: [5] | [7]
inactive: all other assays above

CCOc1ccc(NC(=O)CC(C)O)cc1 (stereo not given)
not listed: [1] | [9] | [10]
inactive: all other assays above

NNC(=O)c1ccncc1
not listed: [3] | [5] | [7]
inactive: all other assays above

Cc1noc(NS(=O)(=O)c2ccc(N)cc2)c1C
not listed: [3] | [9] | [10]
inactive: all other assays above

O=C(O)C(=O)O
inactive: [1] | [6] | [8] | [9] | [10]

O=C(O)CCCCC(=O)O
not listed: [3] | [4]
inactive: all other assays above

O=C(C1CCCCC1)N1CC(=O)N2CCc3ccccc3C2C1 (stereo not given)
inactive: [2] | [4] | [6] | [8] | [9] | [10]

O=C(O)c1cccnc1
inactive: [6] | [8]

CC(O)C(=O)O (stereo not given)
not listed: [1] | [3]
inactive: all other assays above

NC(=O)NC1NC(=O)NC1=O (stereo not given)
inactive: [2] | [4] | [6] | [8] | [9] | [10]

CCCCC1C(=O)N(c2ccccc2)N(c2ccccc2)C1=O
inactive: [5] | [6] | [7] | [8] | [9] | [10]

NC(=O)c1ccccc1O
not listed: [1] | [3]
inactive: all other assays above

CC(O)CO (stereo not given)
not listed: [1] | [5] | [7]
inactive: all other assays above

O=C(O)CCC(=O)O
not listed: [1] | [3]
inactive: all other assays above

NC(N)=O
inactive: [2] | [4] | [6] | [8]

Cn1cc[nH]c1=S
inactive: [2] | [4] | [6] | [8] | [9] | [10]

CNC[C@H](O)c1cccc(O)c1
inactive: [3] | [6] | [8] | [9] | [10]

CCCNC(=O)NS(=O)(=O)c1ccc(Cl)cc1
inactive: [2] | [4] | [6] | [8] | [9] | [10]

O=C1NC(=O)c2ccccc21
not listed: [1] | [2] | [4]
inactive: all other assays above

CC(=O)NS(=O)(=O)c1ccc(N)cc1
not listed: [1] | [5] | [7]
inactive: all other assays above

C1N2CN3CN1CN(C2)C3
not listed: [1]
inactive: all other assays above

COC(=O)[C@H](Cc1ccccc1)NC(=O)[C@@H](N)CC(=O)O (H-Asp-Phe-OMe)
inactive: [2] | [4] | [5] | [6] | [7] | [8]

N=C(N)c1ccc(OCCCCCOc2ccc(C(=N)N)cc2)cc1
inactive: [2] | [3] | [6] | [8] | [9] | [10]

COc1ccc2[nH]cc(CCNC(C)=O)c2c1
not listed: [1]
inactive: all other assays above

O=S(=O)(O)c1ccc2cc(O)ccc2c1
inactive: [3] | [6] | [8] | [9] | [10]

CCCCCCCCCCCCCCCC(=O)O
inactive: [3] | [6] | [8] | [9] | [10]

O=C(O)/C=C\C(=O)O
not listed: [1] | [5] | [7]
inactive: all other assays above

CC1(C)[C@@H]2CC[C@@]1(C)C(=O)C2
inactive: [2] | [4] | [6] | [8] | [9] | [10]

NC(=O)c1cnccn1
inactive: [2] | [4] | [6] | [8] | [9] | [10]

C[C@]12C=CC(=O)C=C1CC[C@@H]1[C@@H]2[C@@H](O)C[C@@]2(C)[C@H]1CC[C@]2(O)C(=O)CO
inactive: [2] | [6] | [8]

Cc1cn([C@H]2C[C@H](N=[N+]=[N-])[C@@H](CO)O2)c(=O)[nH]c1=O
not listed: [1] | [3]
inactive: all other assays above

CCCCOC(=O)CC(CC(=O)OCCCC)(OC(C)=O)C(=O)OCCCC
not listed: [1] | [3]
inactive: all other assays above

NS(=O)(=O)c1cc(C(=O)O)c(NCc2ccco2)cc1Cl
inactive: [2] | [6] | [8] | [9] | [10]

Cc1ccccc1C(OCCN(C)C)c1ccccc1 (stereo not given)
inactive: [2] | [4] | [5] | [6] | [7] | [8]

Nc1ccc(C(=O)O)cc1
inactive: [2] | [4] | [5] | [6] | [7] | [8]

CCC1(c2ccccc2)C(=O)NCNC1=O
not listed: [1] | [2] | [4]
inactive: all other assays above

Nc1ccc(S(=O)(=O)Nc2nccs2)cc1
inactive: [2] | [4] | [6] | [8] | [9] | [10]

CCCC(CCC)C(=O)O
inactive: [3] | [6] | [8] | [9] | [10]

NC(N)=NC(=O)c1nc(Cl)c(N)nc1N
inactive: [6] | [8] | [9] | [10]

Nc1ccn([C@H]2CC[C@@H](CO)O2)c(=O)n1
inactive: [2] | [4] | [6] | [8]

O=c1ccc2ccccc2o1
inactive: [3] | [5] | [6] | [7] | [8]

O=C(O)c1cccc([N+](=O)[O-])c1
inactive: [3] | [6] | [8]

O=C(c1ccccc1)C(O)c1ccccc1 (stereo not given)
not listed: [1] | [5] | [7]
inactive: all other assays above

From PubChem BioAssay (Tox21)
